This excerpt belongs to a sample that is enriched for hits.
HIV RNase H inh-1 = blocks HIV-1 RNase H cleavage of RNA/DNA duplex | 1.9% of 65,000 active | inhibition, % at 10 µM | RT-RNase H RNA/DNA duplex cleavage, fluorescence | P04585; in the data active means inhibition above about 50%
HIV RNase H inh-2 = confirmation of HIV-1 reverse transcriptase RNase H inhibitors; shares compounds with HIV RNase H inh-1; Recombinant RT RNase H, fluorescent RNA/DNA duplex cleavage; inhibition, % at 10 µM; 39% of 1,000 active; in the data active means inhibition above about 48%; inconclusive means no clear call, values can overlap the other calls
Of the large screens only hits and unclear results are named; the others gave an inactive call (follow-up assays come after a bar, where shown).

Cc1ccc(C)c(-n2c(SCC(=O)NCC3CCCO3)nnc2-c2ccoc2C)c1 (centres undefined)	none
Nc1ccnc(C(F)(F)F)c1C(=O)c1ccccc1	none
N#Cc1nc(-c2cccs2)oc1NCc1ccc2c(c1)OCO2	none
Nc1n[nH]c(-c2ccccc2)c1-c1ccccc1	none
Cc1ccc2c(c1)nnn2C1CCN(CC(=O)Nc2ccccc2N2CCOCC2)CC1	none
CC(C)c1c(O)nc(SCC(=O)Nc2ccc3c(c2)CCC3)[nH]c1=O	none
C=CCn1c(SCC(=O)Nc2ccc3c(c2)OCO3)nc2ccccc2c1=O	none
c1coc(-c2nc3c4c5c(sc4ncn3n2)CCCC5)c1	none
O=C(c1ccc2nc(N3CCOCC3)sc2c1)N1CCCC1	none
CC(C)(C)n1nnnc1C(c1cc2cc3c(cc2[nH]c1=O)OCCO3)N1CCSCC1 (centres undefined)	none
c1c2c(cc3sc(N4CCOCC4)nc13)OCO2	HIV RNase H inh-1 72 | HIV RNase H inh-2 62
Cn1c(N)c(C(=O)COC(=O)Cn2cc(C(F)(F)F)ccc2=O)c(=O)n(C)c1=O	none
CCC(C)Sc1nc2c(c(=O)[nH]c(=O)n2C)n1Cc1ccc(Cl)cc1 (centres undefined)	none
Cc1n[nH]c(C)c1S(=O)(=O)N(CC(=O)NC1CCCC1)c1ccc(C(C)C)cc1	none
O=C1CC(c2ccc(S(=O)(=O)N3CCN(c4ccccc4)CC3)cc2)CN1 (centres undefined)	none
CC(C)(C)c1ccc(-c2cc(N)n[nH]2)cc1	none
CCCCN(C)C(=O)c1coc(=O)c2ccccc12	none
COc1cc(/C=N/n2c(C)nnc2C)cc(OC)c1OC	none
COCCN1C(=O)C(=O)/C(=C(/O)c2cccc(S(=O)(=O)N(C)C)c2)C12C(=O)N(C)c1ccccc12 (centres undefined)	none
COc1cc(OC)nc(NC2OC(=O)c3ccccc32)n1 (centres undefined)	none
Cn1c(=O)c2c(nc(OCC3COC(C)(C)O3)n2Cc2ccccc2F)n(C)c1=O (centres undefined)	none
COc1cc(N=c2ssnc2Cl)cc(OC)c1OC	HIV RNase H inh-1 91 | HIV RNase H inh-2 76
Fc1ccc(CN2CCCCCCC2)cc1F	none
CC(=O)Nc1nnc(-c2ccc3c(c2)CCCC3)o1	none
COC1(OC)N=C(N)C2(C#N)C(c3cccc(Oc4ccccc4)c3)C12C#N (centres undefined)	none
CN(C)c1ccc(NC(=O)CCCc2ccccc2)cc1	none
C=CCSc1nc2c(c(=O)[nH]c(=O)n2C)n1C(C)C	HIV RNase H inh-1 76 | HIV RNase H inh-2 59
OCCn1nc2c3ccccc3nc-2n(-c2ccccc2)c1=S	HIV RNase H inh-1 89 | HIV RNase H inh-2 inactive
CCOC(=O)C(C)Sc1nc2c(c(=O)[nH]c(=O)n2C)n1Cc1ccc(Cl)cc1 (centres undefined)	HIV RNase H inh-1 71 | HIV RNase H inh-2 inactive
COCCn1c(SC(C)C(=O)Nc2ccc3c(c2)OCCO3)nc2ccccc2c1=O (centres undefined)	none
CC(C)(C)c1ccc(SCC(N)=O)cc1	none
Cc1ccc2nc(NC(=O)CN(C)S(=O)(=O)c3ccc(Br)s3)sc2c1	none
O=C(CSc1nnc(-c2cccs2)n1CC1CCCO1)c1cc2ccccc2o1 (centres undefined)	none
Cc1onc(-c2ccccc2)c1C(=O)N1CCc2ccccc21	none
CCOc1ccc(C(=O)CSc2nnc(N)s2)cc1	none
CCC(C)c1ccc(O)c(N)c1 (centres undefined)	HIV RNase H inh-1 60 | HIV RNase H inh-2 inactive
C=CCNC(=O)C1CCN(S(=O)(=O)c2ccc(Br)cc2)CC1	none
Cc1ccnc(NC(=O)CN(C)S(=O)(=O)c2cccc3nsnc23)c1	none
O=C1CCC(=O)N1CN(Cc1ccco1)CN1C(=O)CCC1=O	none
COc1cccc(OCc2nc3c4cnn(-c5ccccc5)c4ncn3n2)c1	none
O=C(Nc1cccnc1)c1c(O)c2c(n(Cc3ccccc3)c1=O)CCCC2	HIV RNase H inh-1 68 | HIV RNase H inh-2 inconclusive
CC(C)NC(=O)c1ccccc1NC(=O)CCS(=O)(=O)Cc1ccccc1	none
COCCCn1c(-c2ccco2)nc2ccccc2c1=O	none
CN1C(=O)C2(N=c3ccccc3=N2)c2ccccc21	none
CCOC1(OCC)N=C(N)C2(C#N)C(c3ccc(NC(C)=O)cc3)C12C#N (centres undefined)	none
c1ccc(N2CCN(c3nc4cc5c(cc4s3)OCO5)CC2)cc1	HIV RNase H inh-1 76 | HIV RNase H inh-2 76
CC1Cc2nc(SCC(=O)Nc3ccc(F)cc3F)n(C)c(=O)c2S1 (centres undefined)	none
COC(=O)CCN1CCC(C(N)=O)CC1	none
N#CC1=C(N)N(c2ccccc2)C(c2ccccc2)C1(C#N)C#N (centres undefined)	none
Cc1cc(N2CCC3(CC2)OCCO3)n2nc(C)c(-c3ccc(Cl)cc3)c2n1	none
CC(C)(C)c1ccc(O)c(N)c1	HIV RNase H inh-1 86 | HIV RNase H inh-2 inconclusive
Cc1ccc(-n2c(SCC(=O)NCC3CCCO3)nnc2-c2ccoc2C)cc1 (centres undefined)	HIV RNase H inh-1 84 | HIV RNase H inh-2 inactive
CCN1CCN(Cc2nc3c(c(=O)n(C)c(=O)n3C)n2Cc2ccc(Cl)cc2Cl)CC1	none
COc1cccc(NC(=O)CSc2nnc(COc3ccc4c(c3)CCCC4)o2)c1	none
Cc1occc1-c1nnc(SCC(=O)NCC2CCCO2)n1C (centres undefined)	none
Nc1nc(C2CCCN2S(=O)(=O)c2ccc(Cl)cc2)cs1 (centres undefined)	none
O=C(O)C1CSC2(CCN(Cc3ccccc3)CC2)N1 (centres undefined)	none
COc1ccccc1C(=O)Nc1nnc(-c2ccc3c(c2)CCCC3)o1	none
CCCSc1nc2c(c(=O)[nH]c(=O)n2C)n1Cc1ccc(C)cc1	none
O=S(=O)(NCc1cn2ccsc2n1)c1ccc(Oc2ccccc2)cc1	none
CN(C(=O)c1coc(=O)c2ccccc12)c1ccc(F)cc1	HIV RNase H inh-1 72 | HIV RNase H inh-2 inactive
c1c2c(cc3sc(N4CCCCC4)nc13)OCO2	none
N#CC1=C(N)SC(N)=C(C#N)C1CCc1ccccc1	HIV RNase H inh-1 72 | HIV RNase H inh-2 inactive
CC1CCN(S(=O)(=O)c2ccc(NC(=O)Cn3nnc(-c4ccccc4F)n3)cc2)CC1	HIV RNase H inh-1 69 | HIV RNase H inh-2 inactive
CCCn1c2c(c(O)c(C(=O)Nc3ccc(C)cn3)c1=O)CCCC2	none
CN(C)c1ccc(NC(=O)CN2C(=O)CC(c3ccccc3)=Nc3ccccc32)cc1	HIV RNase H inh-1 89 | HIV RNase H inh-2 inactive
COc1cc(CNc2ccc(N3CCOCC3)c(C(=O)O)c2)ccc1OCC(N)=O	none
CCCn1c2c(c(O)c(C(=O)Nc3ncccc3C)c1=O)CCCC2	none
CNc1nnc(-c2cc3ccccc3oc2=O)s1	none
O=C(c1n[nH]c(=O)c2ccccc12)N1CCN(C2c3ccccc3-c3ccccc32)CC1	none
c1ccc(Cn2nnc3c(N4CCCC4)ncnc32)cc1	none
CN1C(=O)c2oc3ccccc3c(=O)c2C1c1ccccn1 (centres undefined)	none
N#CC1=C(N)SC(N)=C(C#N)C1c1ccc(C(F)(F)F)cc1	HIV RNase H inh-1 61 | HIV RNase H inh-2 inactive
c1ccc(-n2nnc3c(N4CCOCC4)ncnc32)cc1	HIV RNase H inh-1 67 | HIV RNase H inh-2 inactive
Cc1ccc(C2C(C#N)=C(N)Oc3cc4c(cc32)OCO4)cc1 (centres undefined)	none
C/C=C/Cn1c(SCc2ccc(C)cc2)nc2c1c(=O)[nH]c(=O)n2C	none

High-throughput results deposited in PubChem by University of Pittsburgh Molecular Library Screening Center.
